Assay [1] is described as follows: ATG_CRE_CIS: Attagene CIS-FACTORIAL HepG2 Assay for human cAMP Responsive Element (CRE) binding protein 3 (AID 2282926). The note with it: HepG2 CRE cis-reporter, Attagene multiplexed mRNA; actives raise or lower the signal. The essentials: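 HepG2 cells transiently transfected with cis-element-driven multiple reporter transcription units; CRE reporter mRNA measured 24 h after dosing by RT-PCR, 6-FAM labelling, HpaI digestion and capillary electrophoresis. Bidirectional fit versus DMSO baseline.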

Assay [2] deals with CCAAT/enhancer-binding protein beta (Homo sapiens) (UniProt P17676). Put plainly: ATG_C_EBP_CIS: Attagene CIS-FACTORIAL HepG2 Assay for human CCAAT/Enhancer Binding Protein (C/EBP) beta (AID 2282927). The following applies: HepG2 Attagene cis-factorial transcription factor reporter; actives raise or lower the signal. In outline: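 Transiently transfected HepG2 (MRTU library, endogenous TF-driven promoters); 24 h dosing; total RNA → oligo(dT) RT → PCR → 6-FAM primer extension → HpaI digest → CE; fit bidirectionally vs DMSO.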
Chain of CCAAT/enhancer-binding protein beta (Homo sapiens) (P17676 whole entry, looked up): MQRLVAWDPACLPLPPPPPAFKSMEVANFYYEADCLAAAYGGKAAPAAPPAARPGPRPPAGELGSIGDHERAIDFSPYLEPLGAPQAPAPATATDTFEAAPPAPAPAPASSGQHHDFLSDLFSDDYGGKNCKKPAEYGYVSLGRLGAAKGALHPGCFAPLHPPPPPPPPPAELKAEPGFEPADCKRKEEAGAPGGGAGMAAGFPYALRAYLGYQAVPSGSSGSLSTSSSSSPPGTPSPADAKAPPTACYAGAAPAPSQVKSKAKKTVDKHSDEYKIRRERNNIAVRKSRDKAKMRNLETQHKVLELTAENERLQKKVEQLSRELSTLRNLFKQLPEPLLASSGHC

The nature of assay [3]: ATG_DR4_LXR_CIS: Attagene CIS-FACTORIAL HepG2 Assay for human Liver X Receptor (LXR), DR4 submotif (AID 2282929). The note with it: HepG2 Attagene DR4 cis-reporter, mRNA transcription; actives raise or lower the signal. The essentials: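 Transiently transfected HepG2 liver cells; cis-regulated reporters; 24 h dosing. RT-PCR plus CE read-out of reporter mRNA. DMSO baseline, bidirectional curve fitting.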

The target of assay [4] is Aryl hydrocarbon receptor (Homo sapiens) (UniProt P35869). Put plainly: ATG_Ahr_CIS: Attagene CIS-FACTORIAL HepG2 Assay for human Aryl Hydrocarbon Receptor (Ahr) (AID 2282930). The following applies: HepG2 AhR cis-factorial reporter transcription; actives raise or lower the signal. In outline:
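Read-out: reporter mRNA quantified by RT-PCR with fluorescent primer extension and capillary electrophoresis. Human HepG2 liver cells carried transfected cis-promoter reporter units and were exposed to chemical for 24 h; gain or loss fitted relative to DMSO.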

Assay [5] can be described thus: ATG_AP_1_CIS: Attagene CIS-FACTORIAL HepG2 Assay for human Activator Protein 1 (AP-1) (AID 2282931). The note with it: HepG2 Attagene cis-factorial AP-1 reporter mRNA; actives raise or lower the signal. The essentials:
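We transfected HepG2 cells transiently with a set of cis-regulated reporter transcription units, dosed them for 24 h, and quantified reporter mRNA via RT-PCR and capillary electrophoresis, scoring gain or loss of signal relative to DMSO.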

Assay [6] in a line: ATG_AP_2_CIS: Attagene CIS-FACTORIAL HepG2 Assay for human Activator Protein 2 (AP-2) (AID 2282932). The following applies: HepG2 AP-2 cis-reporter, Attagene transcription factor profiling; actives raise or lower the signal. The essentials: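 HepG2 cells transiently transfected with cis-element reporter units and exposed for 24 h. Reporter mRNA measured by RT-PCR, FAM labelling, HpaI digestion and capillary electrophoresis. Changes in either direction fitted relative to DMSO.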

Assay [7] in a line: ATG_BRE_CIS: Attagene CIS-FACTORIAL HepG2 Assay for human Bone Morphogenetic Protein (BMP) Response Element (BRE) (AID 2282933). The following applies: HepG2 BMP response element reporter, Attagene transcription factor profiling; actives raise or lower the signal. In outline: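 After a 24 h chemical treatment, transiently transfected HepG2 cells were lysed for RNA; reporter transcripts were quantified by fluorescent RT-PCR and capillary electrophoresis, normalised to DMSO.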

The target in assay [8] is Transcription factor E2F1 (Homo sapiens) (UniProt Q01094). In words: ATG_E2F_CIS: Attagene CIS-FACTORIAL HepG2 Assay for human E2F Transcription Factor 1 (AID 2282935). The note with it: HepG2 Attagene cis-reporter, E2F reporter RNA transcripts; actives raise or lower the signal. In outline: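 Endogenous E2F1 activity read through cis-promoter reporter units transfected into HepG2. After 24 h compound treatment, reporter mRNA measured by RT-PCR, HpaI digestion and capillary electrophoresis. Bidirectional fit versus DMSO.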
Chain of Transcription factor E2F1 (Homo sapiens) (Q01094 whole entry, looked up): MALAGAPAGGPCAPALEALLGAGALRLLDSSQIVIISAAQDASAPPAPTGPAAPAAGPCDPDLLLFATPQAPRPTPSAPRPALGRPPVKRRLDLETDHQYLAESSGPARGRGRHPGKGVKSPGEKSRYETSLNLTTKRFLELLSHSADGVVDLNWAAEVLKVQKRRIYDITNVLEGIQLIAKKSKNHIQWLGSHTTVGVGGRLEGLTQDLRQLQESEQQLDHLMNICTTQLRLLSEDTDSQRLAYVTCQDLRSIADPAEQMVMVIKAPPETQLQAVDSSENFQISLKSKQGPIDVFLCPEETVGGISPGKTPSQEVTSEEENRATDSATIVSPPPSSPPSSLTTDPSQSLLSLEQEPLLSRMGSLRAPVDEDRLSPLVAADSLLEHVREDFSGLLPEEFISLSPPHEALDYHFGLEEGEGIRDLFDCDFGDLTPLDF

Assay [9] is described as follows: ATG_E_Box_CIS: Attagene CIS-FACTORIAL HepG2 Assay for human Enhancer Box (E-box) (AID 2282936). The following applies: HepG2 E-box cis-reporter transcription, actives raise or lower the signal. The essentials: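 HepG2 cells transiently transfected with multiplexed cis-element reporter units, dosed 24 h; reporter mRNA quantified by RT-PCR, 6-FAM labelling, HpaI digestion and capillary electrophoresis. E-box (USF1) signal fitted bidirectionally vs DMSO.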

Assay [10] is described as follows: ATG_M_61_CIS: Attagene CIS-FACTORIAL HepG2 Assay for M61 Transcription Factor (Internal Marker) (AID 2282937). The following applies: HepG2 Attagene CIS-FACTORIAL M61 internal marker reporter; actives raise or lower the signal. The essentials:
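Multiplexed reporter mRNA assay, HepG2 human hepatoma cells, 24 h treatment. Signal: FAM-labelled, HpaI-digested RT-PCR fragments by CE. Fit: bidirectional, baseline DMSO.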

A short description of assay [11]: ATG_EGR_CIS: Attagene CIS-FACTORIAL HepG2 Assay for human Early Growth Response 1 (EGR1) (AID 2282938). The following applies: HepG2 Attagene CIS-FACTORIAL EGR reporter mRNA; actives raise or lower the signal. The essentials:
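Multiplexed cis-reporter system in human hepatoma HepG2 cells, transiently transfected. Cells are dosed for 24 h; reporter transcripts are amplified, fluorescently tagged and sized by capillary electrophoresis, with DMSO as negative control.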

Assay [12] in a line: ATG_M_19_CIS: Attagene CIS-FACTORIAL HepG2 Assay for M19 Transcription Factor (Internal Marker) (AID 2282939). The note with it: HepG2 Attagene CIS-FACTORIAL M19 internal marker reporter; actives raise or lower the signal. The essentials: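 In this multiplexed cell assay, transiently transfected HepG2 reporter units report endogenous transcription-factor activity; after 24 hours of treatment, labelled reporter cDNA fragments are quantified by capillary electrophoresis and fitted bidirectionally against DMSO.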

Assay [13] in a line: ATG_Ets_CIS: Attagene CIS-FACTORIAL HepG2 Assay for human Erythroblast Transformation Specific (ETS) (AID 2282941). The following applies: HepG2 ETS cis-reporter transcription, actives raise or lower the signal. In outline:
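HepG2 cells transfected with multiple cis-regulated reporter units measuring endogenous ETS-driven transcription, 24 h after dosing. Reporter mRNA quantified by RT-PCR with capillary electrophoresis; bidirectional fit relative to DMSO.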

Assay [14] has as its target Hepatocyte nuclear factor 3-beta (Homo sapiens) (UniProt Q9Y261). Put plainly: ATG_FoxA2_CIS: Attagene CIS-FACTORIAL HepG2 Assay for human Forkhead box A2 (FOXA2) (AID 2282942). The note with it: HepG2 cis-reporter transcription factor activity, 24 h; actives raise or lower the signal. In outline:
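Multiplexed cis-element reporter assay in transiently transfected HepG2. Twenty-four hours post-dosing, RNA was reverse-transcribed, amplified, FAM-labelled, HpaI-digested and separated by CE. Activity gain or loss relative to DMSO.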

Assay [15] is described as follows: ATG_FoxO_CIS: Attagene CIS-FACTORIAL HepG2 Assay for human Forkhead box O (FoxO) (AID 2282943). The note with it: HepG2 Attagene cis-reporter, FoxO element, mRNA; actives raise or lower the signal. In outline:
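Read-out: fluorescence of 6-FAM-labelled reporter cDNA fragments resolved by capillary electrophoresis. Transiently transfected HepG2 cells were dosed for 24 h; activity fitted in both directions relative to DMSO controls.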

Assay [16] can be described thus: ATG_GATA_CIS: Attagene CIS-FACTORIAL HepG2 Assay for human GATA Binding Protein (AID 2282944). The note with it: HepG2 GATA cis-element reporter, Attagene multiplex mRNA; actives raise or lower the signal. The essentials: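 Measures endogenous transcription factor-driven reporter mRNA in HepG2 cells transiently carrying cis-regulated constructs. 24 h dosing; RNA via oligo(dT) reverse transcription, PCR, HpaI digestion, capillary electrophoresis; fitted relative to DMSO.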

The nature of assay [17]: ATG_GLI_CIS: Attagene CIS-FACTORIAL HepG2 Assay for human Zinc Finger Protein GLI1 (AID 2282945). The note with it: HepG2, Attagene cis-factorial reporter mRNA, GLI element; actives raise or lower the signal. In outline: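 Transiently transfected HepG2 cells report endogenous transcription factor activity via cis-element-driven reporter units. After 24 h compound exposure, reporter mRNA was measured by RT-PCR with capillary electrophoresis; bidirectional fitting against DMSO baseline.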

Assay [18] in a line: ATG_ERE_CIS: Attagene CIS-FACTORIAL HepG2 Assay for Estrogen Response Element (ERE) (AID 2282940). The following applies: HepG2 ERE cis-reporter, Attagene RNA transcript; actives raise or lower the signal. In outline:
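Measuring endogenous transcription factor output, the assay doses transfected HepG2 cells for 24 hours and quantifies reporter transcripts by fluorescent RT-PCR and capillary electrophoresis, with DMSO as baseline.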

Active and inactive are the calls of the source. The calls were made as follows: active = hit-call score of the fitted dose curve at least 0.9, where 1 is the maximum; inactive = score below 0.9.

Chain of Aryl hydrocarbon receptor (Homo sapiens) (P35869 whole entry, looked up): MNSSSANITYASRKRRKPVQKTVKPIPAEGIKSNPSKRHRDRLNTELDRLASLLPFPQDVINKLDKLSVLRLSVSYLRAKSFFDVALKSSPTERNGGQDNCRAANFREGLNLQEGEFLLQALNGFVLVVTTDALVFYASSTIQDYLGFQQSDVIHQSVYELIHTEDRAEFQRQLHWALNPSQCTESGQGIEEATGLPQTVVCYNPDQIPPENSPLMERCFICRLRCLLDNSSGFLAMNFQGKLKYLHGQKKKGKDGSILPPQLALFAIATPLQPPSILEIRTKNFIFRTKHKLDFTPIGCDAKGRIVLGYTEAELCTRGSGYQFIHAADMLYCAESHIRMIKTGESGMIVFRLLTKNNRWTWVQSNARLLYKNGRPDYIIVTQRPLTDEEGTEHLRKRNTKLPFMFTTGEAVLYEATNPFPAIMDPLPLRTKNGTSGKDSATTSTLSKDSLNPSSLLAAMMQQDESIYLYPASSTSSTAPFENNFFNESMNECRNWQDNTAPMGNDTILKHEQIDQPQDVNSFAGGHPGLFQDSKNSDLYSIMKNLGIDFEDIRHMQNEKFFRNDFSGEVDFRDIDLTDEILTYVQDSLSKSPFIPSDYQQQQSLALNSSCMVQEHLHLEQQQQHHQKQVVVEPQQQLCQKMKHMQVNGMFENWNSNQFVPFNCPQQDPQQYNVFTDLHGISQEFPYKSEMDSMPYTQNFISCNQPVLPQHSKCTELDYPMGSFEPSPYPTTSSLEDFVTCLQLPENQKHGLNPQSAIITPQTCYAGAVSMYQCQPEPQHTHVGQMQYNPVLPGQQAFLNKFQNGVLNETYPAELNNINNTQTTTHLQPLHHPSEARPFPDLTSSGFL
Chain of Hepatocyte nuclear factor 3-beta (Homo sapiens) (Q9Y261 whole entry, looked up): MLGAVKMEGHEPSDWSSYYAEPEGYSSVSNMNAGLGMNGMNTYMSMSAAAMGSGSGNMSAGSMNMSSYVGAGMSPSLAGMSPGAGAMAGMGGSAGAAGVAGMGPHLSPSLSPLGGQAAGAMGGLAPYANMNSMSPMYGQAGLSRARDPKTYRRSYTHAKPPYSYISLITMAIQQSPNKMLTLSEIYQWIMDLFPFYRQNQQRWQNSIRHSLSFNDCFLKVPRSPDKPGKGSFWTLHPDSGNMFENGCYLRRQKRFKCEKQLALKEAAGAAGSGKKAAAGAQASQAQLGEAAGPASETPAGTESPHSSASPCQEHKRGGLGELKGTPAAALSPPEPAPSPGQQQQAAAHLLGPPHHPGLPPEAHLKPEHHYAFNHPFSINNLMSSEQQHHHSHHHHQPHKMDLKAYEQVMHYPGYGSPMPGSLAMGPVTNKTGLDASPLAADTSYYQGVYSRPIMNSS

`C=CC(=O)OCCn1c(=O)n(CCOC(=O)C=C)c(=O)n(CCOC(=O)C=C)c1=O`: the molecule was called inactive in assay [1], in assay [2], in assay [7], in assay [8], in assay [10] and in [12]. The call in assay [13], in assay [15], in assay [16] and in assay [17] was inactive. The concentration at half-maximal activity (AC50) – broadly, the midpoint of the concentration-response curve, whichever way the signal moves – was 16.5 µM (active) in [3]; 3.42 µM (active) in [4]; 53.6 µM (active) in assay [5]; 20 µM (active) in assay [6]; 18.9 µM (active) in assay [9]; 11.2 µM (active) in assay [11]. For the same molecule, in assay [14], the AC50 was 52.4 µM (active).

As to `C=CC(=O)OCC(O)COc1ccccc1` (configuration not stated), the call in [1], in assay [2], in assay [4], in assay [5], in assay [8] and in [10] was inactive. Moreover, the outcome in assay [12], in assay [18], in [13], in assay [14], in [16] and in assay [17] was inactive. For the same molecule, the AC50 in assay [3] was 32 µM (active); in assay [6], 26.8 µM (active); in [11], 64.3 µM (active); in assay [15], 25.2 µM (active).

As for `Cc1ccc(S)cc1`, the call in assay [1], in assay [2], in assay [4], in [6], in assay [8] and in assay [9] was inactive. The molecule was called inactive in [11], in assay [12], in [13], in assay [14], in assay [15] and in assay [16]. Further, in [17], the molecule was classed as inactive. Besides, the AC50 in assay [3] is 59.7 µM (active); in assay [5] it was 119 µM (active); in [7] it was 100 µM (active).

For `COC(=O)OC`, the result in assay [1], in assay [2], in [4], in [5], in [6] and in assay [7] was inactive. Besides, the outcome in assay [8], in assay [9], in [10], in assay [11], in assay [12] and in assay [13] was inactive. Besides, the result in assay [14], in assay [15], in [16] and in [17] was inactive.

On to `Cc1cc(C2(c3cc(C)c(O)cc3C)OS(=O)(=O)c3ccccc32)c(C)cc1O`, for which the call in assay [1], in assay [2], in assay [3], in assay [5], in assay [6] and in assay [7] was inactive. The molecule was called inactive in assay [8], in assay [10], in assay [11], in [12], in [13] and in [14]. The outcome in [15], in assay [16] and in assay [17] was inactive. For the same molecule, the values for the AC50 in assay [4] and in assay [18] were 44.5 µM (active) and 2.74 µM (active), respectively.

For `CC(C)(Oc1ccc(CCNC(=O)c2ccc(Cl)cc2)cc1)C(=O)O`, the result in [1], in assay [2], in [3], in [4], in [5] and in assay [6] was inactive. For the same molecule, the molecule was called inactive in assay [8], in assay [9], in [10], in assay [11], in assay [18] and in assay [14]. Moreover, the outcome in assay [15], in assay [16] and in [17] was inactive.

On to `COc1cc(C)cc(O)c1`, for which the molecule was called inactive in assay [1], in [2], in assay [3], in assay [4], in assay [5] and in assay [6]. The molecule was called inactive in assay [7], in [8], in assay [10], in assay [11], in [12] and in assay [13]. The molecule was called inactive in assay [14], in assay [15] and in assay [17].

For `CC(C)Oc1ccccc1O`, the result in [1], in assay [2], in [3], in [6], in assay [7] and in assay [8] was inactive. Also, the result in assay [9], in assay [10], in assay [11], in assay [12], in assay [18] and in [13] was inactive. Moreover, the outcome in assay [14], in assay [15], in [16] and in assay [17] was inactive. Also, the half-maximal activity concentration (AC50) in assay [4] was 47.8 µM (active).

For `O=C(O)c1snc(Cl)c1Cl`, the concentration at half-maximal activity (AC50) is 155 µM (active) in [1]; 14.5 µM (active) in [4]; 100 µM (active) in assay [5]; 164 µM (active) in [11]; 130 µM (active) in [15]. For the same molecule, the outcome in [2], in assay [6], in [7], in [9], in assay [10] and in [13] was inactive. The result in assay [16] and in assay [17] was inactive.

Values taken from PubChem BioAssay (EPA / NIEHS).
